Bioassay records (PubChem)
The list is not random: actives were taken first. Their share in the collection is about 17%.
HepG2 tox: HepG2 cytotoxicity, counter-screen for TGF-b inhibitors | HepG2 CAGA-GFP viability, ATP luminescence, 18 h | Potency, µM (highest dose often 46.1 µM), for inactives: top-dose activity change, negative = cytotoxicity, usual class: cytotoxic | 0.76% of 410,000 active | AID 588856
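HepG2 CAGA-GFP cells (1000/well, DMEM with 1% FBS) received compound, then TGF-beta at 500 pg/mL final, and were incubated 18 hours at 37 degrees C. Viability was read by CellTiter-Glo luminescence. Media-only wells were set as complete cell-killing and DMSO as no toxicity.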
DT40 TDP1 no CPT: qHTS for Inhibitors of human tyrosyl-DNA phosphodiesterase 1 (TDP1): qHTS in cells in absence of CPT; DT40 Tdp1-/- hTDP1 cells, no CPT, ATP luminescence, 48 h; Potency, µM (highest dose often 46.2 µM), for inactives: at the top dose activity change, negative = growth inhibition, most hits filed as inhibitors; 15% of 420,000 active; AID 686978, 2013; also: % is scaled to controls: 0 for no effect and ±100 for the full control effect; nearly all actives have a fitted effect of over 55% in size
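Readout: luminescence from CellTiter-Glo after 30 min in the dark at RT. Cells: DT40 Tdp1-/- with stable hTDP1, 400/well. Exposure: compounds alone, ≥48 hr, 37 °C.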
HT1080 IDH1KD tx: HT-1080 IDH1 knockdown cell toxicity (counter line). HT-1080 IDH1 knockdown viability, ATP luminescence, 48 h. Potency, µM (series often up to 46.1 µM), inactives show at the highest dose activity, negative = toxicity, usual class: cytotoxic. 2% of 360,000 active;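 also: 0% = DMSO wells and -100% = cell-free medium wells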
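Cytotoxicity counter-line: IDH1KD HT-1080, 48 h, CellTiter-Glo. Curves classed by r2, magnitude and activity.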
TGFb SMAD3 inh: blocks TGF-b signaling; HepG2 CAGA-GFP TGF-b/SMAD3 reporter, GFP fluorescence, 18 h; TGF-beta stimulated, 500 pg/mL final; 1.2% of 410,000 active; AID 588855; Potency, µM (top dose mostly 46.1 µM), without a hit: at the highest dose activity, negative = inhibition, hits mostly inhibitors; also: % is scaled to controls: 0 for no effect and ±100 for the full control effect; nearly all actives have a fitted effect of over 65% in size
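Per well, imaged GFP fluorescence of HEPG2 CAGA-GFP cells gives the signal; cells get compound, then TGF-beta (500 pg/mL final), 18 h at 37 degrees C; %Activity versus -TGF-beta and +DMSO controls.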
HT1080NT lethal: kills 2HG-producing HT-1080-NT fibrosarcoma cells | HT-1080-NT fibrosarcoma viability, CellTiter-Glo ATP luminescence, 48 h | Potency, µM (series often up to 46.1 µM), for inactives: at the top dose activity, negative = less viability, hits mostly cytotoxic | 1.6% of 360,000 active;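 also: NT is the 2HG producing partner of a matched IDH1 knockdown line; 0% = DMSO-treated cells and -100% = media-only wells without cells; nearly all actives have a fitted effect of over 55% in size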
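Viability of the 2HG-overproducing fibrosarcoma line after 48 hours of compound exposure at 37 degrees C was determined by luminescence with CellTiter-Glo, and concentration-effect curves were then fitted and categorized.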
DT40 TDP1 CPT: DT40-hTDP1 cell growth loss with CPT. chicken DT40 Tdp1-/-;hTDP1 cells + 20 nM CPT, ATP luminescence, 48 h. AID 686979. Potency, µM (top dose mostly 46.2 µM), inactives show top-dose activity change, negative = growth inhibition, most hits filed as inhibitors. 12% of 420,000 active; also: % is scaled to controls: 0 for no effect and ±100 for the full control effect; nearly all actives have a fitted effect of over 55% in size
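Cell growth measured by CellTiter-Glo luminescence after a minimum 48 h, 37 C compound exposure with 20 nM CPT in Tdp1-knockout DT40 cells stably expressing hTDP1, seeded 400/well; qHTS titration format.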
Numbers without * were called inactive; ? = inconclusive; / = no result shown; [ ] = remark or other dose. Calls follow the shape of the dose curve; as a rule, active = well fitted curve in the direction sought with a large enough effect; inconclusive = small, poorly fitted or top-dose-only effect, or another doubt; inactive = no such curve, though single readings can be large; an effect the other way counts as inactive or inconclusive. Potency is read from the fitted curve at half-maximal effect.

SMILES | HepG2 tox | DT40 TDP1 no CPT | HT1080 IDH1KD tx | TGFb SMAD3 inh | HT1080NT lethal | DT40 TDP1 CPT
COc1cccc(CC(=O)NNC(=O)c2c(-c3ccccc3)noc2C)c1 | -19% | -1% | 5% | -27% | 2% | -1%
OC(COc1ccc(Cl)cc1)CN1CCC(Cc2ccccc2)CC1 (stereo not drawn) | -42% | ? | ? | ? | ? | ?
Cc1ccc(NS(=O)(=O)c2c(C(=O)N3CCCCCC3)c(C)n(C)c2C)c(C)c1 | -9% | -25% | -9% | -3% | 8% | ?
NS(=O)(=O)c1ccc(N2N=C(c3ccccc3)CC2c2ccc(Br)cc2)cc1 (stereo not drawn) | 28µM* | ? | ? | ? | ? | ?
COc1ccc(C(=O)Nc2ccc(NC(C)=O)cc2)cc1S(=O)(=O)N1CCCCC1C (stereo not drawn) | -8% | ? | ? | 4% | ? | ?
CN(C)c1nc(NCc2ccccc2)nc(N/N=C/c2ccc(Cl)cc2Cl)n1 | -7% | ? | -1% | 23% | 13% | 23µM*
Cc1onc(-c2c(F)cccc2Cl)c1C(=O)Nc1ccccc1N1CCOCC1 | 8% | 23µM* | -13% | -8% | -11% | ?
CC1CCCC(NC(=S)Nc2cccc(S(=O)(=O)N(C)C)c2)C1C (stereo not drawn) | -20% | 18µM* | ? | ? | -3% | ?
CCOc1ccccc1N(C)C(=O)C1CCN(S(=O)(=O)c2cccc3nonc23)CC1 | 0% | 13µM* | 5% | ? | 2% | ?
Cc1ccc(Cn2c(SCC(=O)NCc3ccccc3Cl)nc3ccsc3c2=O)cc1 | 10% | 21µM* | / | 21% | / | ?
NC(=O)c1ccc(NC(=O)COc2cccc3ccccc23)cc1 | -2% | -26% | 3% | -7% | -10% | -16%
CCOC(=O)c1nc(Nc2ccc(N3CCC(C)CC3)cc2)c2ccccc2n1 | 7% | 5.8µM* | -19% | -4% | -21% | 7.3µM*
COc1ccc(NC(=O)Cc2csc(NC(=O)Nc3ccccc3OC)n2)c(OC)c1 | 4% | 13µM* | 3% | -5% | 6% | ?
COc1ccc(-c2ccc(CCC(=O)O)o2)cc1 | -9% | ? | ? | -2% | ? | 21µM*
CC(C)(C)n1ncc2c(=O)n(Cc3ccc(-c4ccccc4C#N)cc3)cnc21 | 3% | / | / | -2% | / | /
CCc1nc(N2CCN(C(=O)CCl)CC2)c2c3c(sc2n1)CC(C)CC3 (stereo not drawn) | 18µM* | 6.5µM* | 21µM* | ? | 21µM* | 3.3µM*
CC1CC(C)CN(S(=O)(=O)c2ccc(NC(=O)CN3C(=O)NC(C)(c4ccccc4)C3=O)cc2)C1 (stereo not drawn) | -24% | -2% | 3% | ? | -2% | -7%
O=C1CCCC2[C@@H]3CCC[N@+]4([O-])CCC[C@H](CN12)C34 (stereo partly drawn) | / | 1%[9.04 µM] | / | / | / | 6%[9.04 µM]
COc1ccc(NC(=O)/C(Cl)=C(/Cl)S(=O)(=O)Cc2ccc(C)cc2)cn1 | 5.6µM* | 0.82µM* | 8.2µM* | ? | 23µM* | 0.52µM*
Cc1ccc(OCCN2CCN(C(=O)CCC(=O)Nc3nnc(C(C)C)s3)CC2)cc1 | 1% | 23µM* | -9% | -19% | -11% | ?
CCc1ccc([C@@H]2CC=C(C(=O)O)[C@H](c3ccc(C)cc3)N2S(=O)(=O)c2ccc(C)cc2)cc1 | -27% | -4% | -22% | ? | -23% | 4%
NS(=O)(=O)c1ccc(CNC(=S)Nc2cc(S(=O)(=O)N3CCOCC3)ccc2Cl)cc1 | 0% | 7% | 3% | -7% | 11% | -6%
